PubChem BioAssay (NCATS)
Where “and” joins values, the source holds several entries; their conditions need not be identical. Equal values may be shown once. Records with an inconclusive call do not appear. A call without a number means that no potency is given here. Some compounds were tested as several samples or in several runs, with calls that do not always agree. Calls of active or inactive are those of the source. The call rests on the fitted dose curve; in most records, active means well fitted curve in the direction sought with a large enough effect; inconclusive means small, poorly fitted or top-dose-only effect, or another doubt; inactive means no such curve, though single readings can be large; an effect the other way counts as inactive or inconclusive.

Key:
[1] = molecular target: Tyrosine-protein kinase Yes (Homo sapiens) (UniProt P07947); assay: qHTS for small molecule inhibitors of Yes1 kinase: Primary Screen (AID 686947); further: nearly all actives have a fitted effect of over 60% in size; further: potency means the concentration at half of the fitted maximal effect
Sequence of Tyrosine-protein kinase Yes (Homo sapiens) (P07947 whole entry, looked up): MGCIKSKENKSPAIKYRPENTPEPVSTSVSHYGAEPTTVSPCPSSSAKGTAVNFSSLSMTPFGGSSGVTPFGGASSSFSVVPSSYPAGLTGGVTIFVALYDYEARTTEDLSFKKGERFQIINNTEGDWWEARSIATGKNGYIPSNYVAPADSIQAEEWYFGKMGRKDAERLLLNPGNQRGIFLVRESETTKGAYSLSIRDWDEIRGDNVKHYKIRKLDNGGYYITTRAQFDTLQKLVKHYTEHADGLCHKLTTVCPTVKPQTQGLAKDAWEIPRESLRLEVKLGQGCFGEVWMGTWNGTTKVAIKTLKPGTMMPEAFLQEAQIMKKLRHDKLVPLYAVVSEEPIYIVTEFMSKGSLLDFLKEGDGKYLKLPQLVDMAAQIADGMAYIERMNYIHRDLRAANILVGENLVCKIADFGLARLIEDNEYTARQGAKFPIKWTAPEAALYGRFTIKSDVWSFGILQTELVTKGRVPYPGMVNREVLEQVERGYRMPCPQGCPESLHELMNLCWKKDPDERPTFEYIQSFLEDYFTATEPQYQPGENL
Outline: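 In this qHTS format, inhibition is expressed relative to DMSO controls with enzyme (maximum) and without enzyme (minimum). The 60 min room-temperature reaction uses 0.1 mM ATP, with ADP detected by luminescence.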

[2] = qHTS for small molecule inhibitors of Yes1 kinase: Counter Assay (AID 686950);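 further: no kinase present so only ADP-Glo detection of a fixed ADP amount is tested; luminescence from ADP-Glo reporting ADP in a fixed ATP and ADP mixture; series mostly up to about 77 µM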
Outline: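 No kinase present; 0.08 mM ATP + 0.02 mM ADP in 50 mM Tris pH 7.5, 10 mM MgCl2, 150 mM NaCl, 1 mM DTT; 20 min compound preincubation, 60 min RT, ADP-Glo luminescence, normalized to ATP/ADP (max) and ATP-only (min).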

SMILES | Potency [1] | outcome [2]
CCn1c(-c2nonc2N)nc2c(C#CC(C)(C)O)ncc(OCC3CCNCC3)c21 | 23.2 µM (active) | inactive
Cc1cc(O)cc(C)c1C=Cc1cncc(C(=O)OC(C)(C)C)c1 | 0.733 µM (active) | inactive
CNC(=O)c1cncc(C=Cc2ccccc2Cl)c1 | 8.23 µM (active) | inactive
Nc1ncnc2occ(-c3ccc(NC(=O)Nc4cc(C(F)(F)F)ccc4F)cc3)c12 | 2.07 µM (active) and inactive | inactive
Oc1[nH]c2ccccc2c1C=Nc1ccc(-n2cncn2)cc1 | 9.23 µM (active) | inactive
O=C1NC(=O)C(c2cccc(Cl)c2)=C1Nc1ccc(Cl)c(C(=O)O)c1 | inactive | inactive
O=C1NC(=O)C(c2ccc(Cl)cc2)=C1Nc1ccc(Cl)c(C(=O)O)c1 | inactive | inactive
Cc1ccc(C(=O)NC2CC2)cc1-c1ccc2[nH]ncc2c1 | inactive | inactive
Cc1nn(C)c2cc(N(C)c3ccnc(Nc4cccc(S(N)(=O)=O)c4)n3)ccc12 | 1.16 µM (active) | inactive
CC(=O)Nc1cccc(C#Cc2cncnc2Nc2ccc(OCc3cccc(F)c3)c(Cl)c2)c1 | 23.2 µM (active) | inactive
COc1ccc(-c2nn3ncccc3c2-c2ccnc(Nc3ccc4c(c3)OCCO4)n2)cc1 | 0.0292 µM (active) | inactive
c1ccc(-c2[nH]ncc2-c2ccnc(-c3ccc(OCCn4ccnc4)cc3)c2)nc1 | 4.63 µM (active) | inactive
NC(=O)c1sc(-n2cnc3ccccc32)cc1OCc1ccccc1Br | 18.4 µM (active) | inactive
CS(=O)(=O)CCNCc1ccc(-c2ccc3ncnc(Nc4ccc(OCc5ccccc5)c(Cl)c4)c3c2)o1 | 0.923 µM (active) | inactive
COC(=O)Nc1nc2ccc(Oc3ccc(NC(=O)Nc4cccc(C(=O)O)c4)cc3)cc2[nH]1 | inactive | inactive
CS(=O)(=O)c1ccc(Oc2nccc(-c3c(-c4ccc(F)cc4)ncn3C3CCNCC3)n2)cc1 | inactive | inactive
ON=C1CCc2cc(-c3nc(C4CCNCC4)[nH]c3-c3ccncc3)ccc21 | inactive | inactive
CS(=O)(=O)CCNCc1ccc(-c2ccc3ncnc(Nc4ccc(OCc5ccccc5)c(Br)c4)c3c2)o1 | 2.32 µM (active) | inactive
CS(=O)(=O)Nc1ccc(-c2ccc3c(NC(=O)C4CC4)n[nH]c3c2)cc1 | 20.7 µM (active) | inactive
CCOc1ccc2c(-c3ccnc(Nc4cccc(C(F)(F)F)c4)n3)cnn2n1 | inactive | inactive
N#Cc1c(NC(=O)c2ccccc2F)sc2c1CCCC2 | inactive | inactive
N#Cc1c(NC(=O)CN2CCOCC2)sc2c1CCCC2 | inactive | inactive
COc1ccc2cc(-c3c(-c4ccncc4)nc(-c4ccc(S(C)=O)cc4C)n3C)ccc2c1 (centres undefined) | 1.64 µM (active) | inactive
COC(=O)Nc1nc2ccc(Oc3ccc(NC(=O)Nc4cc(C(F)(F)F)ccc4F)cc3)cc2s1 | inactive | inactive
CN1CCN(CCCNc2nc3ccc(Oc4ccc(NC(=O)Nc5cc(C(F)(F)F)ccc5F)cc4)cc3[nH]2)CC1 | inactive | inactive
Fc1cccc(COc2ccc(Nc3ncnc4sc(-c5ccco5)cc34)cc2Cl)c1 | inactive | inactive

SMILES | Potency [1] | outcome [2]
CCn1c(-c2nonc2N)nc2c(C#CC(C)(C)O)ncc(OCC3CCCN3)c21 (centres undefined) | 26 µM (active) | inactive
CN(C)c1ccc2[nH]c(O)c(C=Nc3ccc(S(N)(=O)=O)cc3)c2c1 | 4.63 µM (active) | inactive
Cc1nc(-c2ccccc2)n2nc(NCCCN3CCOCC3)ncc12 | 32.8 µM (active) | inactive
NS(=O)(=O)c1ccc(N=Cc2c(O)[nH]c3ccc4ncsc4c23)cc1 | 823 nM (active) and 923 nM (active) | inactive
CNC(=O)c1sc(-n2cnc3cc(OC)c(OC)cc32)cc1OCc1ccccc1C(F)(F)F | 18.4 µM (active) | inactive
Nc1nc(-c2ccccn2)c(-c2ccc3ncccc3n2)s1 | inactive | inactive
O=C(O)c1ccc(Oc2nccc(-c3c(-c4ccc(F)cc4)ncn3C3CCNCC3)n2)cc1 | inactive | inactive
Fc1ccc(-c2ncn(C3CCNCC3)c2-c2ccnc(Oc3ccc(Oc4ccccc4)cc3)n2)cc1 | inactive | inactive
Fc1ccc(-c2nn3ccccc3c2-c2ccncc2)cc1 | 23.2 µM (active) | inactive
NS(=O)(=O)c1cccc(-c2cc3ccncc3cc2OCc2ccccc2)c1 | inactive | inactive
CN1CCN(C(=O)c2ccc(NC(=O)Nc3ccc(N(C)c4ccnc(Nc5ccc(CS(C)(=O)=O)cc5)n4)cc3)cc2)CC1 | 14.6 µM (active) | inactive
COc1cc(N2CCN(C(C)C)CC2)ccc1Nc1nc(Nc2cccc(F)c2C(=O)O)c2cc[nH]c2n1 | inactive | inactive
Fc1ccc(-c2ncn(C3CCNCC3)c2-c2ccnc(Oc3cccc(C(F)(F)F)c3)n2)cc1 | inactive | inactive
COc1ccc2cc(-c3c(-c4ccncc4)nc(-c4ccc(S(C)(=O)=O)cc4C)n3C)ccc2c1 | 1.84 µM (active) | inactive
Cc1ccc(C(=O)NC(C)C)cc1-c1ccc(C(=O)NCC2CC2)cc1 | inactive | inactive
Fc1ccc(-c2nn3ncccc3c2-c2ccnc(Nc3ccc4c(c3)OCCO4)n2)cc1 | 0.0654 µM (active) | inactive
Nc1nc(-c2ccc(F)cc2)c(-c2ccc3ncccc3n2)s1 | 0.463 µM (active) | inactive
CCn1c(-c2nonc2N)nc2cncc(C(=O)NCCNC)c21 | 1.3 µM (active) | inactive
Fc1ccc(-c2cc(-c3cn[nH]c3-c3ccccn3)ccn2)cc1 | 29.2 µM (active) | inactive
COc1ccccc1-c1cc(C=C2C(=O)Nc3ncc(Br)cc32)cc(Br)c1O | 0.733 µM (active) | inactive
Cc1ccc(-c2cc3c(NC(=O)C4CC4)ncnc3o2)cc1 | 0.733 µM (active) | inactive
O=C1Nc2ccccc2C1=C1CCc2cc(O)ccc21 | 9.23 µM (active) | inactive
NC(=O)c1cc(-c2ccncc2)cc(-c2ccccc2)c1N | 0.519 µM (active) | inactive
NC(=O)c1ccc2c(-c3ccnc(NCCCO)n3)c(-c3ccc(F)cc3)nn2c1 | 6.54 µM (active) | inactive
COc1cccc(-c2c[nH]c3c(NN=Cc4ccncc4)ncnc23)c1 | 0.164 µM (active) | inactive
COc1cc(C)c(NC(=O)CN(C)C)cc1Nc1nc(Nc2cccc(F)c2C(N)=O)c2cc[nH]c2n1 | inactive | inactive

SMILES | Potency [1] | outcome [2]
O=S1CCN(Cc2ccc(-c3ccc4ncnc(Nc5ccc(OCc6cccc(F)c6)c(Cl)c5)c4c3)o2)CC1 | 2.07 µM (active) | inactive
Cc1nnc(-c2cccc(-c3ccc(C(=O)NCC4CC4)cc3)c2)o1 | inactive | inactive
Cn1c(-c2nonc2N)nc2cnccc21 | inactive | inactive
CS(=O)(=O)CCNCc1ccc(-c2ccc3ncnc(Nc4ccc(OCc5cccc(C(F)(F)F)c5)cc4)c3c2)o1 | 6.54 µM (active) | inactive
OCc1ccc(-c2nc(-c3ccc4c(c3)OCO4)c(-c3ccccn3)[nH]2)cc1 | inactive | inactive
NS(=O)(=O)c1ccc(-c2ccc3c(NC(=O)C4CC4)n[nH]c3c2)cc1 | 1.84 µM (active) | inactive
O=C(OC1CNC(C#Cc2cc3ncnc(Nc4ccc(OCc5cccc(F)c5)c(Cl)c4)c3s2)C1)N1CCOCC1 (centres undefined) | 6.54 µM (active) | inactive
COc1cc2ncn(-c3cc(OCc4ccccc4C(F)(F)F)c(C(C)=O)s3)c2cc1OC | inactive | inactive
O=C1N=c2ccc(N=Cc3c(O)[nH]c4ccccc34)cc2=N1 | 2.92 µM (active) | inactive
COc1cc(Nc2ncc3c(C)nc(-c4cccc(C(F)(F)F)c4)n3n2)cc(OC)c1OC | 0.582 µM (active) | inactive
C#Cc1cccc(Nc2ncnc3ccc(OCCCCNCCS(C)(=O)=O)cc23)c1 | 7.33 µM (active) | inactive
CC(C)=Cc1cccc2[nH]c(O)c(N=Nc3ccc(S(N)(=O)=O)cc3)c12 | inactive | inactive
COc1ccc(-c2ccc3c(NC(=O)C4CC4)n[nH]c3n2)cc1 | 6.54 µM (active) | inactive
CC(C)c1ccc2c(N=Nc3ccc(S(N)(=O)=O)cc3)c(O)[nH]c2c1 | inactive | inactive
COC(=O)Nc1nc2ccc(Oc3cccc(NC(=O)Nc4cc(C(F)(F)F)ccc4F)c3)cc2[nH]1 | 11.6 µM (active) | inactive
CN(C)c1cc2c(Nc3ccc4nc(Cc5ccccc5)[nH]c4c3)ncnc2cn1 | 0.412 µM (active) | inactive
NS(=O)(=O)c1ccc(N=Nc2c(O)[nH]c3ccc(C(=O)NCCCn4ccnc4)cc23)cc1 | 2.6 µM (active) | inactive
Cc1c2ccc(N(C)c3ccnc(Nc4cccc(S(N)(=O)=O)c4)n3)cc2nn1C | 0.519 µM (active) | inactive
c1ccc(Cc2nc3ccc(Nc4ncnc5ccccc45)cc3[nH]2)cc1 | 1.16 µM (active) | inactive
CC1(C)CC(n2cnc(-c3ccc(F)cc3)c2-c2ccnc(N)n2)CC(C)(C)N1 | 5.19 µM (active) | inactive
CN1CCC(C(=O)Nc2n[nH]c3nc(-c4ccc(O)cc4)c(Br)cc23)CC1 | 36.8 µM (active) and 23.2 µM (active) | inactive
CCS(=O)(=O)c1ccc(OC)c(Nc2ncc(-c3cccc(OC)c3)o2)c1 | 0.13 µM (active) | inactive
COc1cc2ncn(-c3cc(OCc4ccccc4Cl)c(C(N)=O)s3)c2cc1OC | 5.19 µM (active) | inactive
CS(=O)(=O)CCNCc1nc(-c2ccc3ncnc(Nc4ccc(F)c(Cl)c4)c3c2)cs1 | 4.63 µM (active) | inactive
CCn1c(-c2nonc2N)nc2cncc(C(=O)N3CCC(N)C3)c21 (centres undefined) | inactive | inactive
